# Records with an inconclusive call do not appear. Activity calls are given as the source filed them. How the source made its calls: active means hit-call score of the fitted dose curve at least 0.9, where 1 is the maximum; inconclusive means response in the unintended direction; inactive means score below 0.9.
# Assays:
# [1] = biological target: Cellular tumor antigen p53 (Homo sapiens) (UniProt P04637); test: TOX21_p53_BLA_p2_ratio: Tox21 HCT-116 p53 Agonism Beta-lactamase Assay, Ratio, Phase 2 (AID 2283592)
# How it was run: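 In this cell-based reporter format, HCT116 cells were dosed with chemicals delivered from DMSO by 217-fold dilution and incubated 16 h at 37C. Emission at 460 and 530 nm after 2 h CCF4-AM loading provided the ratio, fitted upward versus DMSO.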
# [2] = biological target: Cellular tumor antigen p53 (Homo sapiens) (UniProt P04637); test: TOX21_p53_BLA_p5_ratio: Tox21 HCT-116 p53 Agonism Beta-lactamase Assay, Ratio, Phase 5 (AID 2283599)
# How it was run: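 Beta-lactamase reporter ratio (blue 460 nm over green 530 nm, 405 nm excitation) after 2 h CCF4-AM loading, in HCT-116 cells exposed 16 h at 37 C to compounds pinned at 217-fold dilution. Increases relative to DMSO baseline scored.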
# [3] = TOX21_p53_BLA_p5_viability: Viability Assessment in the Tox21 HCT-116 p53 Agonism Beta-lactamase Assay, Phase 5 (AID 2283600)
# How it was run: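 Compounds, pinned from DMSO at 217-fold dilution, were left on the cells for 16 h. The viability endpoint was ATP content measured by CellTiter-Glo luminescence, where falling signal reflects cytotoxicity.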
# [4] = biological target: Cellular tumor antigen p53 (Homo sapiens) (UniProt P04637); test: TOX21_p53_BLA_p4_ratio: Tox21 HCT-116 p53 Agonism Beta-lactamase Assay, Ratio, Phase 4 (AID 2283601)
# How it was run: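 Signal is the blue/green (460nm/530nm) ratio of cleaved versus uncleaved CCF4-AM substrate, read after 2 h substrate loading. Cells were HCT116 carrying the p53-responsive beta-lactamase reporter, dosed 16 h at 37C, 5% CO2; CellTiter-Glo measured in parallel.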
# [5] = TOX21_p53_BLA_p4_viability: Viability Assessment in the Tox21 HCT-116 p53 Agonism Beta-lactamase Assay, Phase 4 (AID 2283597);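 further: hits lower the luminescence signal meaning cytotoxicity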
# How it was run: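 We seeded HCT116 p53 reporter cells at 4000/well and waited 5 h. We then added compounds in DMSO at a 217-fold dilution and incubated for 16 h. Viability was read as CellTiter-Glo luminescence after 30 min at RT.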
# Cellular tumor antigen p53 (Homo sapiens), sequence (P04637 whole entry, looked up): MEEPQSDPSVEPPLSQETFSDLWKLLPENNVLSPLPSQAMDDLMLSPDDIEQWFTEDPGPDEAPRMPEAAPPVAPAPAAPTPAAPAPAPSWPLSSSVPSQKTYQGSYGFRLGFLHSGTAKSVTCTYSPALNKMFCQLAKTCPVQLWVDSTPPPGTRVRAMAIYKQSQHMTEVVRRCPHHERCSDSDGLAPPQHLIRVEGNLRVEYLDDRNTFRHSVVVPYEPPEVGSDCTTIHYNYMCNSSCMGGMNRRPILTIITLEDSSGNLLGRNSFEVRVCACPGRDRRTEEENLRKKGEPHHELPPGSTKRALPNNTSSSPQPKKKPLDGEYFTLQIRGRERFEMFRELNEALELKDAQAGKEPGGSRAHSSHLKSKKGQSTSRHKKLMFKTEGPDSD
smiles,measurement,setting,value
CO[C@]1(NC(=O)CSC(F)F)C(=O)N2C(C(=O)O)=C(CSc3nnnn3CCO)CO[C@H]21,outcome,[1],inactive
same,outcome,[2],inactive
CC(C)(C)NCC(O)COc1cccc2c1C[C@H](O)[C@H](O)C2 (stereo partly drawn),outcome,[1],inactive
same,outcome,[2],inactive
same,outcome,[3],inactive
same,outcome,[4],inactive
CCCN(CC)C(CC)C(=O)Nc1c(C)cccc1C (stereo not drawn),outcome,[1],inactive
same,outcome,[2],inactive
same,outcome,[3],inactive
Cc1ccc(O)c(N)c1,outcome,[1],inactive
same,outcome,[2],inactive
same,outcome,[3],inactive
same,outcome,[4],inactive
O=C(C(=O)c1ccc(Br)cc1)c1ccc(Br)cc1,outcome,[1],inactive
same,outcome,[2],inactive
C1CCc2nnnn2CC1,outcome,[1],inactive
same,outcome,[2],inactive
CCc1ccc(C(=O)C(C)CN2CCCCC2)cc1 (stereo not drawn),outcome,[1],inactive
same,outcome,[2],inactive
same,outcome,[3],inactive
same,outcome,[4],inactive
CC(CO)CO,outcome,[1],inactive
same,outcome,[5],inactive
same,outcome,[4],inactive
CCOC(=O)[C@H](CCc1ccccc1)N[C@@H](C)C(=O)N1CC2(C[C@H]1C(=O)O)SCCS2,outcome,[1],inactive
same,outcome,[5],inactive
same,outcome,[2],inactive
same,outcome,[4],inactive
CN(C)Cc1ccccc1,outcome,[1],inactive
same,outcome,[2],inactive
CC1(C)Cc2cccc(N)c2O1,outcome,[1],inactive
same,outcome,[2],inactive
same,outcome,[3],inactive
CCCCCCCCCCCCCCCCOP(=O)([O-])OCC[N+](C)(C)C,outcome,[1],inactive
same,outcome,[2],inactive
CC(C)COC(=O)OCN1C(=O)CN(CCN2CC(=O)N(COC(=O)OCC(C)C)C(=O)C2)CC1=O,AC50,[1],4.1 µM (active)
same,outcome,[5],inactive
same,AC50,[2],7.4 µM (active)
same,AC50,[4],3.05 µM (active)
O=C(O)CCC/C=C\C[C@@H]1[C@@H](/C=C/[C@@H](O)COc2cccc(Cl)c2)[C@H](O)C[C@@H]1O,outcome,[1],inactive
same,outcome,[2],inactive
CCCCCCCCCCCCCCCCBr,outcome,[1],inactive
same,outcome,[2],inactive

# Source: PubChem BioAssay (EPA / NIEHS)
